Values without a mark were called inactive.
test system: Vero E6 infected with SARS-CoV-2; assay: SARS-CoV-2 infection rate relative to infected DMSO; higher = more infection, active = 60 or less; conditions: 24 h

SMILES | SARS-CoV-2 infection rate
C[N+](C)(C)CC(O)CC(=O)[O-] (stereo not given) [carnitine-(D/L)] (10 µM) | 117%
O=C(O)c1cc(O)c(O)c(O)c1 [gallic-acid] (10 µM) | 110%
O=C(O)C(=O)CBr [3-bromopyruvate] (10 µM) | 111%
Ic1cncc(OC[C@@H]2CCN2)c1 (10 µM) | 101%
O=C1[C@@H]2[C@H]3CC[C@H](C3)[C@@H]2C(=O)N1C[C@@H]1CCCC[C@H]1CN1CCN(c2nsc3ccccc23)CC1 [lurasidone] (10 µM) | 96.5%
O=C(Nc1ccc(Cl)nc1)c1ccc(Cl)cc1 (10 µM) | 99.5%
C[C@@H](NCc1cc(Br)cc2nc(O)c(O)nc12)P(=O)(O)O (10 µM) | 101%
C[C@]12Cc3c[nH]nc3C[C@@H]1CC[C@@H]1[C@@H]2CC[C@@]2(C)[C@H]1CC[C@]2(C)O [stanozolol] (10 µM) | 110%
Cc1ccccc1C(=O)Nc1ccc(C(=O)N2CCCC(N(C)C)c3ccccc32)cc1 (stereo not given) [mozavaptan] (0.833333 µM) | 117%
N#Cc1nn(-c2c(Cl)cc(C(F)(F)F)cc2Cl)c(N)c1[S+]([O-])C(F)(F)F (stereo not given) [fipronil] (10 µM) | 102%
N#Cc1c(O)c2c(-c3ccc(-c4ccccc4O)cc3)csc2[nH]c1=O (10 µM) | 106%
CCOc1ccc(C[C@H]2NC(=O)CCSSC[C@@H](C(=O)N3CCC[C@H]3C(=O)N[C@@H](CCCN)C(=O)NCC(N)=O)NC(=O)[C@H](CC(N)=O)NC(=O)[C@H]([C@@H](C)O)NC(=O)[C@H]([C@@H](C)CC)NC2=O)cc1 [atosiban] (10 µM) | 91%
CC(C)(C(=O)NCC(F)(F)C(F)(F)F)C(=O)N[C@@H]1C(=O)Nc2ccccc2-c2ccccc21 (10 µM) | 86%
Cc1ccc(=O)n(-c2ccccc2)c1 [pirfenidone] (10 µM) | 83%
CC(=O)[C@H]1CC[C@H]2[C@@H]3CC[C@H]4C[C@](C)(O)CC[C@]4(C)[C@H]3CC[C@]12C [ganaxolone] (10 µM) | 104%
CSCC[C@H](NC(=O)[C@H](Cc1ccccc1)NC(=O)CNC(=O)CNC(=O)[C@@H](N)Cc1ccc(O)cc1)C(=O)O [metenkephalin] (10 µM) | 91%
O=[N+]([O-])/N=C1\NCCN1Cc1ccc(Cl)nc1 [imidacloprid] (10 µM) | 98.5%
CCN1CCN(C(=O)N[C@@H](C(=O)N[C@@H]2C(=O)N3[C@@H]2SC(C)(C)[C@@H]3C(=O)O)c2ccccc2)C(=O)C1=O [piperacillin] (10 µM) | 96%
NCCS(=O)(=O)O [taurine] (10 µM) | 94.5%
CN(C)C(=O)c1cc2cnc(Nc3ccc(N4CCNCC4)cn3)nc2n1C1CCCC1 [ribociclib] (10 µM) | 113%

SMILES | SARS-CoV-2 infection rate
O=C(O)CC1CC(c2ccccc2)=NO1 (stereo not given) (10 µM) | 116%
CC(C)(C)CC(C)(C)c1ccc(O)c(Cc2ccc(Cl)cc2Cl)c1 [clofoctol] (10 µM) | 94%
COc1ccc([C@@H]2CC(=O)c3c(O)cc(O)cc3O2)cc1O [hesperetin] (10 µM) | 107%
COc1ccc(CC(C)NCC(O)c2ccc(O)c(NC=O)c2)cc1 (stereo not given) [formoterol] (10 µM) | 100%
CCN(CC)C(=O)/C(C#N)=C/c1cc(O)c(O)c([N+](=O)[O-])c1 [entacapone] (10 µM) | 102%
O=[N+]([O-])c1nccn1CC(O)CN1CCCCC1 (stereo not given) [pimonidazole] (10 µM) | 108%
COc1ccc2ccc(=O)oc2c1CC=C(C)C [osthol] (10 µM) | 107%
NC(=O)c1ccc2[nH]ccc2c1 (10 µM) | 87.5%
C[C@H](CS)C(=O)N1CCC[C@H]1C(=O)O [captopril] (10 µM) | 104%
COc1ccnc(C[S+]([O-])c2nc3cc(OC(F)F)ccc3[nH]2)c1OC (stereo not given) [pantoprazole] (10 µM) | 104%
CC(=O)SCCC(=O)N1[C@H](C)CCC[C@@H]1C(=O)O [methiopril] (10 µM) | 102%
CO/N=C(\C(=O)N[C@@H]1C(=O)N2C(C(=O)[O-])=C(C[n+]3ccn4ncccc43)CS[C@H]12)c1nsc(N)n1 [cefozopran] (10 µM) | 112%
Cc1ccccc1N1CCN(CCc2nnc3n2CCCC3)CC1 [dapiprazole] (10 µM) | 87.5%
CC1=C(C(=O)O)N2C(=O)[C@@H](NC(=O)[C@H](N)c3ccc(O)cc3)[C@H]2SC1 [cefadroxil] (10 µM) | 108%
CCc1cc2c(cc1CC)CC(NC[C@H](O)c1ccc(O)c3[nH]c(=O)ccc13)C2 [indacaterol] (10 µM) | 114%
C[C@]1(O)C[C@@H](c2nc(-c3ccc4ccc(-c5ccccc5)nc4c3)c3c(N)nccn32)C1 [linsitinib] (10 µM) | 88.5%
C[C@]12COC(=O)C[C@@H]1CC[C@@H]1[C@@H]2CC[C@@]2(C)[C@H]1CC[C@]2(C)O [Oxandrolone] (10 µM) | 112%
CC(C)N(CCNC(=O)CN1CCCC1=O)C(C)C [pramiracetam] (10 µM) | 115%
O=C(NC[C@H]1CN(c2ccc(N3CCOCC3=O)cc2)C(=O)O1)c1ccc(Cl)s1 [Rivaroxaban (Xarelto)] (10 µM) | 97.5%
C=C1c2cccc(O)c2C(=O)C2=C(O)[C@]3(O)C(=O)C(C(N)=O)=C(O)[C@@H](N(C)C)[C@@H]3[C@@H](O)[C@H]12 [methacycline] (0.833333 µM) | 103%
